We go through seven molecules from PubChem BioAssay (NCI).

Among the test systems are HCT-15 colon; HT29 colon; SNB-75 CNS; SNB-19 CNS; U251 CNS; PC-3 prostate; SK-MEL-5 melanoma; UACC-62 melanoma; LOX IMVI melanoma; SK-MEL-28 melanoma; SK-MEL-2 melanoma; EKVX NSCLC; SN12C renal; TK-10 renal; ACHN renal; CAKI-1 renal; A498 renal; CCRF-CEM leukemia; MOLT-4 leukemia; UO-31 renal.
What all share (assay): NCI-60 one-dose screen, 48 h (100 = growth as untreated, 0 = no growth, -100 = all killed)
Details in all cases: 10 µM unless noted

“And” between values parts separate entries of the source, which are not always exact repeats. Equal entries are not always repeated. Compounds without any hit were thinned out: in the full panel of roughly 83,000, 20% have a hit.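 96-well plates, one dose, 48 hours. Percent growth reported; active if below 10.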 Some compounds were tested as several samples or in several runs, with calls that do not always agree. The source made the active and inactive calls.

Turning to `S=C(S)N1CCCC1`, the growth in the test on HCT-15 colon is 107% (inactive); in the test on HT29 colon, 76.7% (inactive) and 22.4% (inactive); in the test with SNB-75 CNS it was 113% (inactive) and 89% (inactive); in the test on SNB-19 CNS it was 99.1% (inactive) and 100% (inactive); in the test with U251 CNS, 85.1% (inactive) and 49% (inactive); in the test on PC-3 prostate it was 84.7% (inactive) and 82.8% (inactive). In addition, the growth is 79.7% (inactive) and 67.8% (inactive) with SK-MEL-5 melanoma; 90.9% (inactive) and 105% (inactive) in the test on UACC-62 melanoma; 108% (inactive) and 90.2% (inactive) in the test on LOX IMVI melanoma; 95.1% (inactive) and 107% (inactive) in the test with SK-MEL-28 melanoma; 98% (inactive) and 99.7% (inactive) in the test on SK-MEL-2 melanoma; 114% (inactive) and 99% (inactive) in the test with EKVX NSCLC. Besides, the growth in the test with SN12C renal is 96.4% (inactive) and 109% (inactive); in the test on TK-10 renal, 96.5% (inactive) and 96.3% (inactive); with ACHN renal it was 125% (inactive) and 110% (inactive); in the test on CAKI-1 renal it was 124% (inactive); with A498 renal, 72.5% (inactive) and 102% (inactive); in the test on CCRF-CEM leukemia it was 65.5% (inactive) and 70.7% (inactive). Besides, in the test with MOLT-4 leukemia, the growth was 98.7% (inactive) and 107% (inactive).

Consider `COc1ccccc1C(C)=O`, for which the growth in the test on HCT-15 colon is 108% (inactive) and 95.7% (inactive); in the test on HT29 colon, 114% (inactive) and 102% (inactive); with SNB-75 CNS it was 105% (inactive) and 85.1% (inactive); in the test on SNB-19 CNS, 116% (inactive) and 109% (inactive); in the test with U251 CNS, 107% (inactive) and 106% (inactive); with PC-3 prostate, 89.7% (inactive) and 96.9% (inactive). The growth with SK-MEL-5 melanoma was 105% (inactive) and 110% (inactive); with UACC-62 melanoma, 109% (inactive) and 108% (inactive); with LOX IMVI melanoma it was 103% (inactive) and 60.6% (inactive); in the test with SK-MEL-28 melanoma it was 121% (inactive) and 106% (inactive); with SK-MEL-2 melanoma it was 109% (inactive); in the test with EKVX NSCLC, 98% (inactive). Further, the growth was 118% (inactive) and 108% (inactive) in the test with SN12C renal; 89.4% (inactive) and 96.5% (inactive) with UO-31 renal; 118% (inactive) and 99.4% (inactive) with TK-10 renal; 105% (inactive) and 102% (inactive) in the test on ACHN renal; 92% (inactive) and 108% (inactive) in the test on A498 renal; 102% (inactive) in the test on CCRF-CEM leukemia. The growth in the test with MOLT-4 leukemia is 95.4% (inactive) and 99.1% (inactive).

Regarding `CCOC(=O)C(C(=O)OCC)C(c1ccccc1)N1CCN(c2ccccc2)CC1` (stereo not drawn), the growth was 108% (inactive) and 94.8% (inactive) in the test on HCT-15 colon; 107% (inactive) and 106% (inactive) in the test on HT29 colon; 94.7% (inactive) and 103% (inactive) with SNB-75 CNS; 99.4% (inactive) and 110% (inactive) in the test with SNB-19 CNS; 105% (inactive) and 98% (inactive) with U251 CNS; 110% (inactive) and 109% (inactive) with PC-3 prostate. Also, the growth with SK-MEL-5 melanoma was 105% (inactive) and 102% (inactive); with UACC-62 melanoma, 98.7% (inactive) and 107% (inactive); in the test with LOX IMVI melanoma, 103% (inactive) and 98.4% (inactive); with SK-MEL-28 melanoma, 109% (inactive) and 111% (inactive); in the test with SK-MEL-2 melanoma, 105% (inactive) and 100% (inactive); with EKVX NSCLC it was 107% (inactive) and 103% (inactive). Moreover, the growth in the test with SN12C renal was 98.2% (inactive) and 110% (inactive); with UO-31 renal it was 73.8% (inactive) and 78.9% (inactive); in the test with ACHN renal, 105% (inactive); with CAKI-1 renal it was 112% (inactive) and 98.1% (inactive); in the test on A498 renal, 139% (inactive) and 107% (inactive); in the test on CCRF-CEM leukemia, 95.9% (inactive). In the test on MOLT-4 leukemia, the growth is 103% (inactive) and 99.1% (inactive).

With `CN1C(=O)C(N=Nc2ccc([N+](=O)[O-])cc2)SC1=S` (stereo not drawn), the growth in the test on HCT-15 colon is 51.7% (inactive) and 50.8% (inactive); with HT29 colon it was 64.4% (inactive) and 80.4% (inactive); in the test on SNB-75 CNS, 85.9% (inactive) and 91.5% (inactive); with SNB-19 CNS it was 69.4% (inactive) and 81.4% (inactive); with U251 CNS, 62.8% (inactive) and 69.4% (inactive); in the test with PC-3 prostate, 55.5% (inactive) and 50.8% (inactive). Also, the growth is 71.3% (inactive) and 73.7% (inactive) in the test on SK-MEL-5 melanoma; 29.8% (inactive) and 38.4% (inactive) in the test with UACC-62 melanoma; 41.9% (inactive) and 51.5% (inactive) in the test with LOX IMVI melanoma; 86.6% (inactive) and 95.9% (inactive) with SK-MEL-28 melanoma; 52.2% (inactive) and 60.1% (inactive) with SK-MEL-2 melanoma; 117% (inactive) and 82% (inactive) in the test on EKVX NSCLC. Besides, the growth was 62.4% (inactive) and 69.3% (inactive) in the test on SN12C renal; 37.2% (inactive) and 49.9% (inactive) in the test on UO-31 renal; 51.8% (inactive) and 56.5% (inactive) in the test with ACHN renal; 103% (inactive) and 75.3% (inactive) with CAKI-1 renal; 85.5% (inactive) and 89.6% (inactive) in the test with A498 renal; 54.5% (inactive) and 40.8% (inactive) with CCRF-CEM leukemia. Moreover, the growth with MOLT-4 leukemia is 76.7% (inactive) and 70.5% (inactive).

As for `CC[N+](CC)(CC(=O)Nc1c(C)cccc1C)Cc1ccccc1`, the growth with HCT-15 colon is 88.6% (inactive) and 104% (inactive); in the test on HT29 colon, 101% (inactive) and 102% (inactive); in the test with SNB-75 CNS, 84.9% (inactive) and 101% (inactive); in the test with SNB-19 CNS, 95.4% (inactive) and 96.8% (inactive); in the test on U251 CNS it was 75.6% (inactive) and 97.9% (inactive); with PC-3 prostate, 84.3% (inactive) and 97.2% (inactive). Also, the growth is 85.7% (inactive) and 98.7% (inactive) with SK-MEL-5 melanoma; 81.6% (inactive) and 93.2% (inactive) in the test on UACC-62 melanoma; 79% (inactive) and 98.3% (inactive) in the test on LOX IMVI melanoma; 99.7% (inactive) and 103% (inactive) with SK-MEL-28 melanoma; 107% (inactive) and 119% (inactive) in the test with SK-MEL-2 melanoma; 106% (inactive) and 100% (inactive) in the test on EKVX NSCLC. In addition, the growth with SN12C renal is 85.9% (inactive) and 100% (inactive); in the test on UO-31 renal it was 92.6% (inactive) and 71.6% (inactive); in the test on ACHN renal it was 98.5% (inactive) and 101% (inactive); with CAKI-1 renal it was 108% (inactive) and 91.9% (inactive); in the test on A498 renal it was 106% (inactive) and 107% (inactive); in the test with CCRF-CEM leukemia it was 2.65% (active). Moreover, in the test on MOLT-4 leukemia, the growth is 99.8% (inactive) and 98.6% (inactive).

`COC(=O)/C=C/c1cc(O)c2c(c1)C(C(=O)OC)C(c1ccc(O)c(O)c1)O2` (stereo not drawn): the growth in the test on HCT-15 colon is 16.7% (inactive) and 16.2% (inactive); in the test with HT29 colon it was 22.8% (inactive) and 16.3% (inactive); with SNB-75 CNS, 52.9% (inactive) and 37.5% (inactive); in the test on SNB-19 CNS, 35.7% (inactive) and 37.2% (inactive); in the test on U251 CNS it was 20.7% (inactive) and 14.9% (inactive); in the test with PC-3 prostate, 20.3% (inactive) and 17% (inactive). The growth in the test on SK-MEL-5 melanoma is 3.62% (active) and -13.7% (active); in the test with UACC-62 melanoma it was 25.9% (inactive) and 31.2% (inactive); with LOX IMVI melanoma, 20.8% (inactive) and 16.3% (inactive); in the test with SK-MEL-28 melanoma, 55.3% (inactive) and 53% (inactive); with SK-MEL-2 melanoma, 50.6% (inactive) and 49.3% (inactive); in the test with EKVX NSCLC, 35.2% (inactive) and 38.2% (inactive). Further, the growth was 29.5% (inactive) and 24.6% (inactive) in the test on SN12C renal; 38.1% (inactive) and 40.4% (inactive) in the test with UO-31 renal; 26.2% (inactive) and 27.2% (inactive) in the test with ACHN renal; 17.5% (inactive) and 18.5% (inactive) in the test on CAKI-1 renal; 18.2% (inactive) and 6.71% (active) in the test with A498 renal; 13.5% (inactive) and 16% (inactive) with CCRF-CEM leukemia. Moreover, the growth with MOLT-4 leukemia is 17.8% (inactive) and 21.7% (inactive).

In the case of `Oc1ccccc1/C=N\NC(=S)N/N=C/c1ccccc1O`, the growth was 19.1% (inactive) and 22.4% (inactive) in the test on HCT-15 colon; 39.1% (inactive) and 54.6% (inactive) in the test on HT29 colon; 77% (inactive) and 90.1% (inactive) in the test with SNB-75 CNS; 51.1% (inactive) and 44.6% (inactive) with SNB-19 CNS; 41% (inactive) and 24.2% (inactive) with U251 CNS; 35% (inactive) in the test on PC-3 prostate. Moreover, the growth is 35.7% (inactive) and -37% (active) in the test with SK-MEL-5 melanoma; 20.4% (inactive) and -5.16% (active) with UACC-62 melanoma; 28.4% (inactive) and 25.3% (inactive) in the test with LOX IMVI melanoma; 53.6% (inactive) and 58.8% (inactive) with SK-MEL-28 melanoma; 82.3% (inactive) and 24.6% (inactive) in the test on SK-MEL-2 melanoma; 61% (inactive) and 71.2% (inactive) in the test with EKVX NSCLC. Besides, the growth was 58.8% (inactive) and 51.3% (inactive) in the test with SN12C renal; 12.4% (inactive) and 15.5% (inactive) in the test on UO-31 renal; 51.4% (inactive) and 24.3% (inactive) in the test on TK-10 renal; 15% (inactive) and 10.8% (inactive) with ACHN renal; 58.5% (inactive) in the test on A498 renal; 15.9% (inactive) and 15.1% (inactive) in the test on CCRF-CEM leukemia. Also, the growth with MOLT-4 leukemia was 21.6% (inactive) and 16% (inactive).
